# Glyco luc inh: blocks N-linked glycosylation in D54 reporter cells; AID 588692; hit rate 0.23% among 360,000; D54 ERlucT glycosylation luciferase reporter, 24 h; percent of 100 nM tunicamycin response; reporter increase, % at 12.5 µM;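 active = mean luciferase reporter signal, scaled so untreated is 0 and the glycosylation-blocking control 100, at or above a set limit in every replicate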;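 also: luciferase carries N-glycosylation sites so blocking glycosylation raises the light; 0% = median of neutral control wells and 100% = median of 100 nM tunicamycin wells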
# CDK5 inh: blocks human CDK5/p35 kinase activity | Q00535+Q15078 | Recombinant CDK5/p35, ADP-Glo luminescence, 60 min | inhibition, % at 10 µM | hit rate 0.01% among 330,000 | AID 488839;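 active = highest replicate inhibition of at least 50% and at least 75% of replicates reaching 50%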;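 also: plate controls were DMSO neutral control for no effect and GW8510 at 10 µM for full effect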
# SUMO Mot1 rescue: inhibitors of SUMOylation pathway: yeast Mot1-301 growth rescue | S. cerevisiae Mot1-301 growth rescue, ATP luminescence, 38.5C; percent above DMSO median, 100 means doubled | growth rescue, % at 18.8 µM | hit rate 1% among 320,000;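 active = every valid replicate shows activation above 250% relative to neutral control wells; inactive = the rest, any valid replicate at or below 250%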;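 also: OY570 slx delta 5 strain wells were the positive control but not used for scaling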
# NSD2 HMT inh: blocks human histone methyltransferase NSD2; AID 743445; O96028; hit rate 0.54% among 310,000; inhibition, % at 12.5 µM; NSD2 peptide methylation, AlphaScreen, 120 min; in the data active = inhibition above about 50%
# CASP6 VEID inh: caspase-6 (human) enzyme inhibition. purified caspase-6, Z-VEID-R110 cleavage fluorescence. inhibition, % at 12.5 µM. hit rate 0.53% among 350,000;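 active = mean inhibition across replicates at least about 35%, with every replicate also reaching that limit, limit read from the data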;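 also: 0% = median of neutral control wells and 100% = no fluorescence left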
# Target sequence (P55212 24-179 limits assumed): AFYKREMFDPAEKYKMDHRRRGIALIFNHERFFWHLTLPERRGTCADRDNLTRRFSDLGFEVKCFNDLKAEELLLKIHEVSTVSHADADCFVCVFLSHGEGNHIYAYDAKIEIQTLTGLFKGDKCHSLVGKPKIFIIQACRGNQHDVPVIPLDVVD
# Target sequence (P55212 194-293 limits assumed): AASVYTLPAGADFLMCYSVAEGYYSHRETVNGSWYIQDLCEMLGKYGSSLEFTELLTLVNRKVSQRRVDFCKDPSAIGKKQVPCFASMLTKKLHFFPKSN
# ALR H2O2 inh: blocks human ALR sulfhydryl oxidase activity | hit rate 3.8% among 290,000 | inhibition, % (no concentration beside the values) | P55789 | purified ALR, DTT oxidation, H2O2 HRP-luminol luminescence;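 active = mean replicate inhibition above about 79%, with every replicate also reaching it, limit read from the data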
# Target sequence (P55789 whole entry, looked up): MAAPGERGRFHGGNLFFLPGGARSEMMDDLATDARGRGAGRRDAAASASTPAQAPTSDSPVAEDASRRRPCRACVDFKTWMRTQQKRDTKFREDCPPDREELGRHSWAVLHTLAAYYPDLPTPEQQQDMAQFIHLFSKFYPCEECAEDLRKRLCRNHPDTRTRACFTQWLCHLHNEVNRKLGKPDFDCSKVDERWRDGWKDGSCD
# Numbers without * were called inactive; ? = inconclusive; . = no result shown. A selection: hits, their analogues and other compounds. The true share with any hit is near 3.9%.
SMILES,Glyco luc inh,CDK5 inh,SUMO Mot1 rescue,NSD2 HMT inh,CASP6 VEID inh,ALR H2O2 inh
O=C(NCC[C@H]1CC[C@@H](NS(=O)(=O)Cc2ccccc2)[C@@H](CO)O1)C1CC1,.,.,.,.,0.5,.
Cc1cc(C)c(C(CC(=O)c2cccs2)C(C#N)C#N)c(C)c1 (centres undefined),-10.8,1.0,477.3*,0.1,1.3,.
Cc1cc(C)c2nc(N3C(=O)C(O)=C(C(=O)c4ccco4)C3c3cccc(O)c3)sc2c1 (centres undefined),0.1,-1.0,-7.7,-0.3,33.0,99.2*
CCCc1nc(SCC(=O)Nc2ccc(N3CCOCC3)cc2)c2ccccc2n1,3.4,-0.3,5.4,.,.,98.5*
NS(=O)(=O)c1cccc(NC(=O)CSc2ncnc3ccccc23)c1,-1.4,2.4,.,31.2,0.1,99.3*
O=C(NCC1CCCCC1)c1cccc(-c2ccc(O)cc2)c1,-2.1,-1.2,16.8,-0.9,-0.2,82.5*
COC(=O)c1sc(-c2ccc(Cl)cc2)cc1NC(=O)CSCC(=O)O,-1.1,3.1,329.9,1.7,-1.7,57.7
CCCNC(=O)Nc1ccc2c(c1)C(=O)N(C)[C@@H]1CC[C@@H](CC(=O)OC)O[C@@H]1CO2,.,.,.,.,1.2,.
CN(C)c1ccc(C(O)P(=O)(OC2CCCCC2)OC2CCCCC2)cc1 (centres undefined),-1.3,-0.8,1.0,4.9,0.8,96.8*
COc1cc(N=Nc2cccc(S(N)(=O)=O)c2)c2ccccc2c1N,116.2*,10.4,-10.0,10.1,.,12.6
COc1ccc(S(=O)(=O)Nc2ccc3c(c2)[C@H]2C[C@H](CC(=O)O)O[C@@H](CO)[C@H]2O3)cc1,.,.,.,.,2.6,.
COc1ccccc1OCC(=O)Nc1ccc(S(=O)(=O)N2CCN(C)CC2)cc1,-0.7,0.1,-17.8,3.6,-0.8,-12.3
Cc1ccc(NC(=O)c2ccc([N+](=O)[O-])o2)cc1S(=O)(=O)N1CCOCC1,?,0.4,2.5,9.7,40.5*,-38.4
O=C(O)CN1C(=O)/C(=C\c2cc(Br)ccc2OCc2ccccc2Cl)SC1=S,1.2,-2.1,-3.5,5.8,75.6*,8.1
O=C(CN1CC[n+]2c(-c3cccs3)csc21)c1ccc(-c2ccccc2)cc1,1.0,0.8,36.1,.,5.2,51.2
COc1ccc2c3c([nH]c2c1)[C@@H](CO)N(C(=O)c1ccccn1)CC31CN(C(=O)C2CCCC2)C1,.,.,.,.,-1.3,.
Cc1cccc(OCC(=O)Nc2nnc(S(=O)(=O)N3CCC(C)CC3)s2)c1,0.8,0.7,14.1,.,0.5,5.9
CCCN(C)C[C@@H]1OCCCC[C@@H](C)Oc2ccc(NC(=O)C3CCCCC3)cc2C(=O)N([C@H](C)CO)C[C@@H]1C,.,.,.,.,2.9,.
COc1ccc(N2CCN(c3n[nH]c(N)n3)CC2)cc1,2.0,1.0,15.3,0.1,3.9,98.4*
CCCC(=O)Nc1ccc2c(c1)C(=O)N(C)[C@@H]1CC[C@@H](CC(=O)Nc3cn(C)nc3C)O[C@H]1CO2,.,.,.,.,0.1,.
CC(Oc1ccccc1)C(=O)Nc1cccc(NC(=O)c2ccco2)c1 (centres undefined),0.1,0.5,-22.5,7.4,38.8*,9.0
CCOc1ccc(-c2nc(CSc3nnc(C)s3)cs2)cc1OC,-2.6,0.1,3.5,0.1,.,.
O=C(C[C@H]1C[C@H]2c3cc(NS(=O)(=O)c4ccc(F)cc4)ccc3O[C@H]2[C@@H](CO)O1)NCC(F)(F)F,.,.,.,.,-0.1,.
O=C(CSc1nc2ccsc2c(=O)n1CC1CCC(C(=O)O)CC1)c1ccc(Cl)cc1 (centres undefined),2.3,1.0,-20.9,-0.2,42.6*,12.3
Cc1noc(C)c1S(=O)(=O)Nc1ccc2c(c1)CC(=O)N([C@H](C)CO)C[C@@H](C)[C@@H](CN(C)CC1CCCCC1)O2,.,.,.,.,1.4,.
SMILES,Glyco luc inh,CDK5 inh,SUMO Mot1 rescue,NSD2 HMT inh,CASP6 VEID inh,ALR H2O2 inh
COCC#Cc1ccc2c(c1)O[C@H](CN(C)S(C)(=O)=O)[C@@H](C)CN([C@H](C)CO)S2(=O)=O,.,.,.,.,-0.4,.
C/C=C/c1ccc2c(c1)O[C@H](CN(C)C(=O)Nc1ccc(C(F)(F)F)cc1)[C@H](C)CN([C@@H](C)CO)S2(=O)=O,.,.,.,.,0.8,.
CN(C)c1ccc(CNc2ccc3c(c2)ncn3C)cc1,.,.,2.6,10.1,.,99.5*
Cc1ccc(C(C)C)c(OCCCN2CCc3ccccc3C2)c1,-1.9,-0.1,-9.0,-3.0,-8.7,.
O=C(C[C@@H]1CC[C@H]2[C@@H](COC[C@H](O)CN2C(=O)Nc2cccc(Cl)c2)O1)N1CCCCC1,.,.,.,.,10.0,.
C=CCOc1c(Br)cc(CNn2cn[nH]c2=S)cc1OC,1.2,-0.1,-0.7,-2.4,-0.2,92.4*
COc1ccccc1NC(=O)N[C@@H]1CC[C@@H](CCNS(=O)(=O)c2ccccc2)O[C@H]1CO,.,.,.,.,0.2,.
CC1(C)Cc2nc3n[nH]c(N)c3cc2CO1,2.1,-0.9,-8.1,-2.0,.,87.0*
CC(O)CC(C(=O)NNc1ccccc1)C(=O)NNc1ccccc1 (centres undefined),1.2,0.5,606.5*,-0.5,0.0,99.1*
O=C(/C=C/c1ccc(O)cc1)c1c(O)cc(O)cc1O,-0.2,-0.3,6.6,.,-1.3,98.4*
O=C(NCC[C@@H]1CC[C@@H](NS(=O)(=O)c2cccc(F)c2)[C@@H](CO)O1)C1CCCCC1,.,.,.,.,-2.5,.
COc1cc(/C=N/NC(=O)c2cccc([N+](=O)[O-])c2)cc(OC)c1O,-0.2,3.6,-16.4,0.8,7.5,97.8*
O=C(CSc1ccc2ccccc2n1)Nc1ccc(N2CCOCC2)cc1,-5.4,-3.2,2.2,-6.6,1.9,2.3
CCOC(=O)c1[nH]c(C)c(C(=O)N2CCCC(Nc3ccc(C)c(C)c3)C2)c1C (centres undefined),0.7,-4.5,15.4,5.9,1.7,98.6*
CCC(=O)N1C[C@H](C)[C@H](OC)CN(C)C(=O)c2cc(NC(=O)C3CCCCC3)ccc2OC[C@H]1C,.,.,.,.,-0.1,.
CO[C@H]1CN(C)C(=O)c2ccc(NS(=O)(=O)c3cccc(Cl)c3)cc2OC[C@@H](C)NC[C@@H]1C,.,.,.,.,-1.3,.
CC(C)n1c(NCc2ccccc2O)nc2ccccc21,-0.7,0.8,-1.6,3.1,1.0,97.7*
COc1cc(OC)c(C2Nc3ccccc3NC3=C2C(=O)CC(C)(C)C3)cc1OC (centres undefined),1.0,0.6,-2.6,-2.4,0.9,87.3*
C[C@@H]1CN([C@H](C)CO)C(=O)c2cc(-c3cccc(F)c3)cnc2O[C@@H]1CN(C)S(=O)(=O)c1cccc(F)c1,.,.,.,.,-0.9,.
O=[N+]([O-])c1ccc2nc(-c3cccnc3)[nH]c2c1,2.4,2.4,5.1,0.2,-0.3,-2.4
Cc1occc1-c1nnc(SCC(=O)c2ccccc2)n1CC1CCCO1 (centres undefined),1.9,-1.1,-3.4,5.8,.,98.2*
CCCN(CCC)c1ccc(CC(=O)NC(C)Cc2ccccc2)cc1 (centres undefined),-0.2,2.1,234.9,3.9,-1.5,97.9*
O=C(Nc1ccc(N2CCOCC2)cc1N1CCOCC1)c1ccc([N+](=O)[O-])cc1,2.1,0.4,-11.6,-0.4,.,-61.8
C[C@@H]1CN([C@@H](C)CO)S(=O)(=O)c2ccc(-c3cccnc3)cc2O[C@H]1CN(C)C(=O)NC1CCCC1,.,.,.,.,2.1,.
COc1cc(Br)cc(CN2CCN(c3ncccn3)CC2)c1O,-0.8,-2.5,31.8,-2.9,7.5,98.4*

# High-throughput results: PubChem, Broad Institute
